Assay results taken from PubChem BioAssay AID504332 (National Center for Advancing Translational Sciences (NCATS), 2011).
The campaign covered roughly 350,000 compounds. About 31,000 (8.9%) were called active. Where a call stands in place of a potency, no number is given. About 15% were inconclusive and are not listed. For the sample, actives were picked, then their nearest neighbours and some compounds at random. A number with no mark means an inactive call. Calls follow the shape of the dose curve; as a rule, active = well fitted inhibition curve with a large enough effect; inconclusive = small, poorly fitted or top-dose-only effect; inactive = no such curve, though single readings can be large or run the other way.

molecular target: Histone-lysine N-methyltransferase EHMT2 (Homo sapiens) (UniProt Q96KQ7); experiment: qHTS Assay for Inhibitors of Histone Lysine Methyltransferase G9a; conditions: G9a H3K9 monomethylation, AlphaScreen, 2 h; series mostly up to 59 µM; also: nearly all actives have a fitted effect of over 75% in size
Sequence (Q96KQ7 913-1193 limits assumed): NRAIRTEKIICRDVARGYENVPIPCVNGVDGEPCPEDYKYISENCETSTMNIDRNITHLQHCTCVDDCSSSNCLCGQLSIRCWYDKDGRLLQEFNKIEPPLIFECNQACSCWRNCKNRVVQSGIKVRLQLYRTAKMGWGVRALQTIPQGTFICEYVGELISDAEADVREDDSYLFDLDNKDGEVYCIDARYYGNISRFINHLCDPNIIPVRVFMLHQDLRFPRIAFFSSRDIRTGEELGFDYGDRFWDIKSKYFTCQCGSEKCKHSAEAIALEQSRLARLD
Summary of the method: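 Methyltransferase reactions run at room temperature for 2 h (20 nM enzyme, 500 nM biotin-H3K9 peptide, 20 uM SAM) after a 15 min compound preincubation; product detected by AlphaScreen beads and anti-H3K9me1 antibody.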
Potency is read from the fitted curve at half-maximal effect.

Row | Compound | Potency | activity, negative = inhibition
1 | CCC1=Nc2cc(C(=O)NCCN3CCCC3)ccc2Sc2ccc(C)cc21 | inactive | 
2 | COCCn1c(C)cc(C(=O)CSc2nnc(C3CC3)n2C2CC2)c1C |  | -12.5% [at 12.7 µM]
3 | O=C(c1ccc2c(c1)N(Cc1ccc(Cl)cc1)C(=O)c1ccccc1S2(=O)=O)N1CCCCC1 | inactive | 
4 | Cn1nnnc1SCCCNCc1cccc(OCc2ccc(Cl)cc2)c1 | inactive | 
5 | CCOC(=O)CCc1c(C)c2ccc(OCc3nn[nH]n3)c(C)c2oc1=O | 50.1 µM (active) | 
6 | CCOC(=O)c1c(NC(=O)C2CCN(S(=O)(=O)c3ccc(Cl)cc3)CC2)sc2c1CCCC2 | inactive | 
7 | O=C(CC(c1cccs1)N1Cc2ccccc2C1=O)Nc1ccc(F)c(F)c1 (stereo not drawn) | inactive | 
8 | S=C(NCc1ccc2c(c1)OCO2)NCc1ccco1 | 31.6 µM (active) | 
9 | Cn1c(CCC(=O)Nc2ccccc2F)nnc1SCC(=O)Nc1ccccc1Cl | inactive | 
10 | CCOC(=O)C1CCCN(S(=O)(=O)c2cc(-c3cc(C)no3)ccc2OC)C1 (stereo not drawn) | inactive | 
11 | Cc1cc(C)cc(NS(=O)(=O)Cc2ccccc2)c1 | inactive | 
12 | COC(CCN(C)C)(c1ccccc1)c1ccccc1 |  | -3.15% [at 102 µM]
13 | Cc1ccc(CNC(=O)Cn2cnc(S(=O)(=O)N3CCCCC3)c2)o1 | inactive | 
14 | Cc1ccc(S(=O)(=O)Nc2nc3ccccc3s2)cc1[N+](=O)[O-] | inactive | 
15 | CCC(=O)c1ccc(OCC(O)CN2C(=O)NC(C)(C)C2=O)cc1 (stereo not drawn) | inactive | 
16 | COc1ccccc1OCC(O)CN1CCOCC1 (stereo not drawn) | inactive | 
17 | CCn1cc2nc(SCc3ccccc3Cl)n(CCc3ccccc3)c(=O)c2n1 | inactive | 
18 | COc1ccc(CNC(=O)C2CCN(C(=O)c3ccco3)CC2)cc1 | inactive | 
19 | Cc1ccc(-n2c(SCC(=O)c3ccccc3)nc3c([nH]c4ccccc43)c2=O)cc1 | inactive | 
20 | O=C(COC(=O)c1ccc(F)cc1F)Nc1ncccn1 | 35.5 µM (active) | 
21 | CCN1C(=O)/C(=c2\s/c(=C3\Sc4ccccc4N3C)c(=O)n2C)N(C)C1=S | inactive | 

Row | Compound | Potency | activity, negative = inhibition
22 | COc1ccccc1C(=O)NCC(=O)NCCSc1ccc(Br)cc1 | inactive | 
23 | Cc1ccc(C)c(CNC(=O)c2cc3ccccn3n2)c1 | inactive | 
24 | COCCNC(=O)CCCN1C(=O)c2ccccc2Sc2ncccc21 | inactive | 
25 | O=C(NCCc1ccc(Cl)cc1)c1ccc2c(c1)N(Cc1ccc(F)cc1)C(=O)CS2 | inactive | 
26 | CCCCN(CC)CCCNC(=O)c1nn(C)c2c1CSc1ccccc1-2 | inactive | 
27 | CCOc1ccc(Nc2c(S(=O)(=O)c3ccccc3)cnc3ccccc23)cc1 | inactive | 
28 | Cc1ccc(S(=O)(=O)N(Cc2cccc([N+](=O)[O-])c2)C(=O)N2CCN(C)CC2)cc1 |  | 6.51% [at 2.33 µM]
29 | COc1cccc(CC(=O)Nc2nc(-c3ccc(OC)c(OC)c3)cs2)c1 | inactive | 
30 | CC1=Nc2cc(C(=O)N3CCC(C)CC3)ccc2Sc2ccc(Cl)cc21 | inactive | 
31 | COc1ccc(-c2nnc(SCC(=O)NC3CCCCC3)o2)cc1OC | inactive | 
32 | CS(=O)(=O)N(CC(=O)Nc1ccc(F)cc1F)c1cccc([N+](=O)[O-])c1 | inactive | 
33 | O=C(Cc1ccc([N+](=O)[O-])cc1)Nc1ccc(C(=O)N2CCOCC2)cc1 | inactive | 
34 | Cc1ccc(NN=Nc2nc3c([nH]2)c(=O)n(C)c(=O)n3C)cc1 | 1.58 µM (active) | 
35 | O=C(NCC12CC3CC(CC(C3)C1)C2)c1cc2nc(-c3ccccc3)cc(C(F)(F)F)n2n1 | inactive | 
36 | O=C(NCc1ccccc1Cl)C(=O)NCC1CCCN1S(=O)(=O)c1cccs1 (stereo not drawn) |  | 1.3% [at 102 µM]
37 | Cc1cc(SCc2c(F)cccc2Cl)nc(=O)[nH]1 |  | -5.25% [at 0.501 µM]
38 | O=C(O)CC/C(=C\c1cc2c(cc1Br)OCO2)c1nc2ccccc2s1 | 35.5 µM (active) | 
39 | COC(=O)C1=C(C)NC(=O)/C1=C/c1ccc(CNS(=O)(=O)c2ccc(C)cc2)o1 | 50.1 µM (active) | 
40 | Cc1ccccc1-c1n[nH]c(=S)n1/N=C/c1ccc(-c2ccccc2Br)o1 | 12.6 µM (active) | 
41 | O=C(C1CCCO1)N1CCC(c2nc3ccccc3[nH]2)CC1 (stereo not drawn) |  | -28.9% [at 12.7 µM]
42 | CNc1nnc(-c2ccco2)s1 | inactive | 

Row | Compound | Potency | activity, negative = inhibition
43 | COc1ccc(-n2cnc3cc(C(=O)NC4CCCC4)ccc32)cc1 | inactive | 
44 | C[C@@H](C(=O)Nc1ccc2ccccc2c1)[C@@H]1C[C@@]1(C)[C@@H](NC(=O)c1cccnc1)c1ccccc1 | 50.1 µM (active) | 
45 | O=C(CCc1nc(-c2ccccc2)no1)Nc1cccc(C(=O)NC2CC2)c1 |  | -5.9% [at 12.7 µM]
46 | O=C(NCCCc1ccccc1)C1CCC(=O)N(CCc2ccc(Cl)cc2)C1 (stereo not drawn) |  | -2.97% [at 12.7 µM]
47 | Cc1cccc(C)c1NC(=O)COC(=O)c1c(C)nn(-c2ccccc2)c1C | 11.2 µM (active) | 
48 | CC1CCN(S(=O)(=O)c2nnc(NC(=O)COc3ccccc3F)s2)CC1 | inactive | 
49 | CCC(=O)c1ccc(OCC(=O)OCC(=O)NC2CCCCCC2)cc1 | inactive | 
50 | N#CC1=C(N)Oc2n[nH]c(CSc3ccccc3)c2C12C(=O)Nc1ccccc12 (stereo not drawn) | inactive | 
51 | Cc1c(C=O)c2ccccc2n1CCOc1ccccc1 | inactive | 
52 | CC(=O)NC(CC(=O)Nc1cccc(S(=O)(=O)N2CCCC2)c1)c1ccccc1 (stereo not drawn) | inactive | 
53 | COc1ccc(C2=NOC(Cn3nc(C(=O)NCc4ccc5c(c4)OCO5)cc3-c3ccccc3)C2)cc1 (stereo not drawn) |  | 1.74% [at 2.33 µM]
54 | O=C(Nc1ccccc1N1CCCC1)c1ccc2ccccc2c1 | 44.7 µM (active) | 
55 | Cc1ccc(NC(=O)C(C)OC(=O)Cc2c[nH]c3ccccc23)cc1S(=O)(=O)N1CCOCC1 (stereo not drawn) | 35.5 µM (active) | 
56 | CC(C)(C)N(CC#CCC(O)(c1ccccc1)C1CCCC1)CCO (stereo not drawn) | 10 µM (active) | 
57 | CN1/C(=c2/s/c(=C3/C(=O)N(c4ccccc4)NC3=Nc3ccccc3)n(C)c2=O)C(C)(C)c2ccccc21 | 10 µM (active) | 
58 | COc1ccc(CCNc2ncnc3c2nnn3Cc2ccccc2)cc1 |  | 5.34% [at 102 µM]
59 | C#CCNc1ccc(C(=O)OCC)cc1 |  | -3.3% [at 102 µM]
60 | C=C(C)COc1ccc(-c2ncncc2-c2ccc(OC)cc2)c(O)c1 | inactive | 
61 | CC(=O)Nc1cccc(NC(=O)CSc2cn(CC(=O)N3CCCC3)c3ccccc23)c1 | inactive | 
62 | CCOc1ccc(N/C(N)=N/c2nc(C)c(C)c(=O)[nH]2)cc1 | 50.1 µM (active) | 
63 | Cc1c(C(=O)CN2CCOCC2)[nH]c2ccccc12 | 39.8 µM (active) | 
